dFosB activator: activators of delta FosB homodimer, primary screen, biochemical, fluorescence polarization, TAMRA-CDK5 oligo, single point; Protein FosB (Mus musculus), P13346; purified delta FosB; percent of positive-control signal above neutral wells; activation, % at 25 µM; 340,000 tested, 0.99% active;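 active = mean activation above about 17%, with every replicate also reaching it, limit read from the data, passing the limit was not always enough; inconclusive = only one of the two conditions met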
Target sequence (P13346 whole entry, looked up): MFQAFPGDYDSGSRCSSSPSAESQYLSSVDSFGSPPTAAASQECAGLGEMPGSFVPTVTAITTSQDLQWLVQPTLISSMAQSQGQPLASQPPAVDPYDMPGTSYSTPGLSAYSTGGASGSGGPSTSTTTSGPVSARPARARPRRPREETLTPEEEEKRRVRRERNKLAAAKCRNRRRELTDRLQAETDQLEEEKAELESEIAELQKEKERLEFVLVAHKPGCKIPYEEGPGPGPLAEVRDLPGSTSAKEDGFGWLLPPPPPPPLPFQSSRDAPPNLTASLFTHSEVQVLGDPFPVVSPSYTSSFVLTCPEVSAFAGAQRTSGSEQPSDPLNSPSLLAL
NALP1 inh: NALP1 inflammasome inhibitors in reconstituted yeast, colorimetric, S. cerevisiae, triplicate retest; S. cerevisiae NALP1/ASC/caspase-1 growth, X-gal OD620, 72 h; inhibition, % at 10 µM; 280,000 tested, 0.61% active; AID 2071, 2009; in the data active = inhibition mostly above about 24%, no sharp cut-off; inactive = mostly below about 32%
CR mimetic SO: reduction of superoxide in aged yeast, primary screen, HTS. S. cerevisiae aged cells, superoxide DHE fluorescence; hits give low values. superoxide response (% of plate mean), % at 10 µM. 330,000 tested, 0.18% active;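 active = superoxide response under a set limit, about three screen SD below normal, cut at about 65% in these data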;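 also: yeast aged for seven days with compound at 30 °C before DHE staining; 100% = average MFI of all compound-treated wells on the plate with controls excluded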
UBC13 inh: UBC13 polyubiquitin chain formation inhibitors, primary screen, biochemical, TR-FRET, uHTS; Ubiquitin-conjugating enzyme E2 N (Homo sapiens), P61088; inhibition, % at 20 µM; 330,000 tested, 0.47% active; AID 485273, 2010; in the data active = inhibition above about 45%, passing the limit was not always enough; inconclusive = no clear call, values can overlap the other calls
Target sequence (P61088 whole entry, looked up): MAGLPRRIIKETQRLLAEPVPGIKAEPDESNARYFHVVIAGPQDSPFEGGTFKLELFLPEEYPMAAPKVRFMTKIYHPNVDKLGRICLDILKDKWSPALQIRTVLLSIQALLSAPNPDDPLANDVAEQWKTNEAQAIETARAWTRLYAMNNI
NR3A LBD binder: binders of NR3A ligand-binding domain, primary screen, biophysical, differential scanning fluorimetry, uHTS; AID 1259313, 2017; Glutamate receptor ionotropic, NMDA 3A (GRIN3A) ligand-binding domain; NR3A LBD differential scanning fluorimetry, Tm shift; 0% = protein alone, 100% = glycine-bound protein; 340,000 tested, 2.5% active; Tm shift relative to glycine control, % at 25 µM;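 active = melting temperature shift of at least 10% of the positive control shift, at one fixed dose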
The depositor's hits bear a star. A selection: hits, their analogues and other compounds. The true share with any hit is near 4.3%.

Screening CC(=O)Nc1ccc(NC(=O)c2cc(=O)c3cc(C)c(C)cc3o2)cc1 returned dFosB activator 4, NALP1 inh -49, CR mimetic SO 105, UBC13 inh -4 and NR3A LBD binder 12*.
O=C(NCc1ccc2c(c1)OCO2)Nc1cccc(Cl)c1 was read as dFosB activator 5, NALP1 inh -8, CR mimetic SO 103, UBC13 inh 2 and NR3A LBD binder -5.
`CN(CC(=O)Nc1ccc(F)cc1)C(=O)c1ccc(N2C(=O)CCC2=O)cc1` gave dFosB activator -4, CR mimetic SO 103, UBC13 inh 10 and NR3A LBD binder 0.
Cc1cn(C2CC(O)C(CO)O2)c(=O)n(Cc2ccccc2)c1=O (stereo unspecified) was read as dFosB activator 1 and NR3A LBD binder 1.
Screening O=C(Nc1ccc2nc(-c3ccccc3)[nH]c2c1)c1ccco1 returned dFosB activator -3, NALP1 inh 36, CR mimetic SO 92, UBC13 inh 13 and NR3A LBD binder 10.
For CC(C)=C1C2CCC1C1C(=O)N(NC(=O)COc3ccc(Cl)c(C)c3)C(=O)C21 (stereo unspecified) the results were dFosB activator -9, NALP1 inh 41*, CR mimetic SO 116, UBC13 inh -2 and NR3A LBD binder -7.
Screening CCN(CC)S(=O)(=O)c1ccc(N2CCCC2)c(NS(=O)(=O)c2ccccc2)c1 returned dFosB activator 2, CR mimetic SO 72, UBC13 inh 4 and NR3A LBD binder 16*.
Screening Nc1c(Cl)ncnc1N/N=C/c1ccc(O)cc1 returned dFosB activator -8, CR mimetic SO 72, UBC13 inh 0 and NR3A LBD binder 14*.
Screening COc1cccc(-c2nc(-c3ccc(NC(=O)c4cccnc4)cc3)no2)c1 returned dFosB activator 14, NALP1 inh 0, CR mimetic SO 94, UBC13 inh 7 and NR3A LBD binder -6.
`COc1ccc(CC(=O)Nc2ccc(C(=O)Nc3ccccc3C(=O)O)cc2)cc1OC` gave dFosB activator -13, NALP1 inh 34, CR mimetic SO 112, UBC13 inh -6 and NR3A LBD binder -3.
Screening COc1ccc(Cl)cc1Nc1nc(N)c2ccccc2n1 returned dFosB activator 14, NALP1 inh 22, CR mimetic SO 92, UBC13 inh 7 and NR3A LBD binder 16*.
`O=C(N/N=C/c1ccnc2ccccc12)c1ccccc1O` gave dFosB activator -9, NALP1 inh 9, CR mimetic SO 103, UBC13 inh -5 and NR3A LBD binder -7.
COc1cc(C(=O)NNC(=O)C2CC2)cc(OC)c1OC was read as dFosB activator -3, NALP1 inh 10, CR mimetic SO 86, UBC13 inh 2 and NR3A LBD binder 15*.
COc1ccc(CC(=O)Nc2cccc(Cl)c2C)cc1S(=O)(=O)N1CCOCC1 was read as dFosB activator -7, CR mimetic SO 94, UBC13 inh -5 and NR3A LBD binder 1.
Screening CC(C)(C)c1ccc(-c2noc(-c3ccno3)n2)cc1 returned dFosB activator -13, NALP1 inh -12, CR mimetic SO 118, UBC13 inh 0 and NR3A LBD binder 12*.
CSc1nnc(Cc2ccc3c(c2)OCO3)o1 was read as dFosB activator 8, NALP1 inh -4, CR mimetic SO 95, UBC13 inh 5 and NR3A LBD binder 2.
For COc1ccc(/C=C2\SC(=S)N(c3cccnc3)C2=O)cc1 the results were dFosB activator 6, CR mimetic SO 96, UBC13 inh -6 and NR3A LBD binder 2.
Screening CN(C)CCN(C(=O)c1ccc(N2C(=O)CCC2=O)cc1)c1nc2cc3c(cc2s1)OCO3 returned dFosB activator 7, NALP1 inh -4, CR mimetic SO 93, UBC13 inh -6 and NR3A LBD binder 0.
CCOc1ccc(/C=N/NC(=O)CC(=O)Nc2ccc(Cl)c(Cl)c2)cc1 was read as dFosB activator inconclusive, NALP1 inh 30, CR mimetic SO 108, UBC13 inh 1 and NR3A LBD binder 20*.
For Cc1ccc(NC(=O)CN2CCN(c3ccccn3)CC2)cc1S(=O)(=O)N(C)C the results were dFosB activator -5, NALP1 inh -8, CR mimetic SO 97, UBC13 inh -14 and NR3A LBD binder -2.
CC12CCC(C(=O)N/N=C/c3ccc(O)cc3O)(OC1=O)C2(C)C (stereo unspecified) was read as dFosB activator -7, NALP1 inh -2, CR mimetic SO 90, UBC13 inh -10 and NR3A LBD binder -7.
For C/C(=N/NC(=O)CNC(=O)/C=C/c1ccccc1)c1ccco1 the results were dFosB activator 0, NALP1 inh 9, CR mimetic SO 100, UBC13 inh -10 and NR3A LBD binder 0.
`Oc1ccc(Cl)cc1Cc1cc(Cl)ccc1O` gave dFosB activator 2, NALP1 inh 69, CR mimetic SO 100, UBC13 inh -13 and NR3A LBD binder 17*.
`Cc1ccc(NS(=O)(=O)c2ccc(Cl)c(C(=O)Nc3ccccc3-c3nc4ccccc4[nH]3)c2)cc1C` gave dFosB activator 1, NALP1 inh 11, CR mimetic SO 103, UBC13 inh 0 and NR3A LBD binder 34*.
Screening CC(/C=C1\SC(=O)N(CC(=O)Nc2ccc(O)cc2)C1=O)=C\c1ccccc1 returned dFosB activator -4, NALP1 inh 19, CR mimetic SO 111, UBC13 inh -11 and NR3A LBD binder 10*.
Screening Cc1ccc(NC(=O)C2CC2C)c(Cl)c1 (stereo unspecified) returned dFosB activator 5, NALP1 inh -15, CR mimetic SO 95, UBC13 inh -4 and NR3A LBD binder 0.
CCOC(=O)c1sc(=S)n(Cc2ccccc2)c1C was read as dFosB activator -5, NALP1 inh 18, CR mimetic SO 86, UBC13 inh -2 and NR3A LBD binder 14*.
Screening COc1ccc(CC(=O)OC(C)CN2CCOCC2)cc1 (stereo unspecified) returned dFosB activator -7, NALP1 inh 29*, CR mimetic SO 105, UBC13 inh 2 and NR3A LBD binder -2.
`c1ccc(Sc2cccc3ccccc23)c(CNC2=NCCN2)c1` gave dFosB activator -16, NALP1 inh 78*, CR mimetic SO 93, UBC13 inh 9 and NR3A LBD binder -3.
`CN(C)c1ccc(/C=N/NC(=O)CCc2c[nH]c3ccccc23)cc1` gave dFosB activator -5, NALP1 inh 5, CR mimetic SO 119, UBC13 inh 7 and NR3A LBD binder 16*.

Source: PubChem
